# Inconclusive results are not listed. Entries that show only a call come without a potency. Activity calls are given as the source filed them. Unless noted, the call rests on the fitted dose curve; in most records, active means well fitted curve in the direction sought with a large enough effect; inconclusive means small, poorly fitted or top-dose-only effect, or another doubt; inactive means no such curve, though single readings can be large; an effect the other way counts as inactive or inconclusive.
# How the values were obtained:
# [1] = S16 Schwann cell PMP22 intronic element firefly luciferase assay (AID 624032); further: nearly all actives have a fitted effect of over 30% in size; further: potency means the concentration at half of the fitted maximal effect
# Procedure, shortened: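 Rat S16 Schwann cells stably carrying firefly luciferase driven by a PMP22 intronic element, in 10% FBS, treated 24 h at 37 C. ONE-Glo luminescence normalized to PTC124 control and DMSO (0%); curves classed by r2, magnitude and activity.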
# [2] = S16 Schwann cell PMP22 intronic element beta-lactamase assay (AID 624044; calls by dose curve; further: nearly all actives have a fitted effect of over 15% in size; further: potency means the concentration at half of the fitted maximal effect); details: S16 rat Schwann cells, PMP22 element beta-lactamase FRET, 24 h; ratio activity, negative = inhibition: at 38.3 µM (top of the series)
# Procedure, shortened: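 Rat S16 Schwann cells with beta-Lac driven by a PMP22 intronic element, compound-treated 24 h at 37 °C. LiveBLAzer FRET B/G read: 460 nm normalized to potassium clavulanate vs DMSO; 535 nm FRET as viability; concentration-effect curves classified.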
# DIV17 = test: qHTS profiling for inhibitors of Plasmodium falciparum proliferation (AID 504749); further: nearly all actives have a fitted effect of over 60% in size; further: potency means the concentration at half of the fitted maximal effect; details: P. falciparum in erythrocytes, SYBR Green DNA, 72 h; series mostly up to 28.7 µM
# Procedure, shortened: (§1)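 Readout was DNA-dye fluorescence from lysed cultures, ex 485/em 535 nm. Parasitized red cells had grown 72 h with compound; data scaled between 0.29 uM artemisinin and DMSO wells and corrected using vehicle-only plates.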
# W2 = test: as above; details: P. falciparum in erythrocytes, SYBR Green DNA, 72 h; series mostly up to 28.7 µM
# Procedure, shortened: as §1
# [3] = target: Ubiquitin carboxyl-terminal hydrolase 1 (Homo sapiens) (UniProt O94782); test: Inhibitors of USP1/UAF1: Pilot qHTS (AID 504865); further: nearly all actives have a fitted effect of over 35% in size; further: potency means the concentration at half of the fitted maximal effect
# Procedure, shortened: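 Enzyme-free wells gave the negative control, while test wells held 1nM USP1/UAF1 preincubated with compound for 15 min at room temperature. Ub-Rho at 150nM final started the reaction, and fluorescence at 480/540 nm was recorded kinetically.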
# [4] = S16 Schwann cell viability assay (CellTiter-Glo assay) (AID 624031); further: nearly all actives have a fitted effect of over 70% in size; further: potency means the concentration at half of the fitted maximal effect
# Procedure, shortened: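 Native S16 rat Schwann cells, 500-750 cells/well in DMEM with 10% FBS, dosed with compound after overnight culture and incubated 24h at 37 degree Celsius/5% CO2. Viability by CellTiter-Glo luminescence; % activity normalized to no-cell wells and DMSO-treated cells.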
# [5] = target: Cytochrome P450 3A4 (Homo sapiens) (UniProt P08684); test: qHTS Assay for Inhibitors and Substrates of Cytochrome P450 3A4 (AID 884); further: nearly all actives have a fitted effect of over 50% in size
# Procedure, shortened: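 20 nM human CYP3A4 with 25 uM Luciferin-PPXE (at KM) in 200 mM KPO4, preincubated 10 min with compound; NADPH regeneration started a 60 min RT reaction. Luciferin detected by luminescence, normalized to 57 uM ketoconazole as full inhibition.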
# [6] = Confirmation and Secondary Assay for Modulators of Hemoglobin Beta Chain Splicing at IVS2 654 locus (AID 910);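 further: HeLa cells stably carrying EGFP split by mutant beta-globin IVS2-654 intron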
# Procedure, shortened: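 HeLa cells stably expressing EGFP interrupted by β-globin IVS2-654 intron, seeded overnight in Opti-MEM/2% FCS, then treated 2 days at 37 °C. Restored splicing read as total peak GFP intensity per well by laser scanning cytometry (488 nm excitation, 500–520 nm emission); 500 nM antisense PNA as control.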
# [7] = Confirmation and Secondary Assay for Modulators of Hemoglobin Beta Chain Splicing at IVS2 705 locus (AID 930);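 further: HeLa cells stably expressing the EGFP-705 splicing reporter; GFP fluorescence per well restored by corrected splicing of the IVS2-705 intron in EGFP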
# Procedure, shortened: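 HeLa cells stably carrying EGFP interrupted by mutant beta-globin intron 2 (IVS2-705) treated 2 days at 37C with compound; 500 nM antisense PNA as control. Correct splicing read as total peak GFP intensity per well by laser-scanning cytometry.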
# Chain of Ubiquitin carboxyl-terminal hydrolase 1 (Homo sapiens) (O94782 whole entry, looked up): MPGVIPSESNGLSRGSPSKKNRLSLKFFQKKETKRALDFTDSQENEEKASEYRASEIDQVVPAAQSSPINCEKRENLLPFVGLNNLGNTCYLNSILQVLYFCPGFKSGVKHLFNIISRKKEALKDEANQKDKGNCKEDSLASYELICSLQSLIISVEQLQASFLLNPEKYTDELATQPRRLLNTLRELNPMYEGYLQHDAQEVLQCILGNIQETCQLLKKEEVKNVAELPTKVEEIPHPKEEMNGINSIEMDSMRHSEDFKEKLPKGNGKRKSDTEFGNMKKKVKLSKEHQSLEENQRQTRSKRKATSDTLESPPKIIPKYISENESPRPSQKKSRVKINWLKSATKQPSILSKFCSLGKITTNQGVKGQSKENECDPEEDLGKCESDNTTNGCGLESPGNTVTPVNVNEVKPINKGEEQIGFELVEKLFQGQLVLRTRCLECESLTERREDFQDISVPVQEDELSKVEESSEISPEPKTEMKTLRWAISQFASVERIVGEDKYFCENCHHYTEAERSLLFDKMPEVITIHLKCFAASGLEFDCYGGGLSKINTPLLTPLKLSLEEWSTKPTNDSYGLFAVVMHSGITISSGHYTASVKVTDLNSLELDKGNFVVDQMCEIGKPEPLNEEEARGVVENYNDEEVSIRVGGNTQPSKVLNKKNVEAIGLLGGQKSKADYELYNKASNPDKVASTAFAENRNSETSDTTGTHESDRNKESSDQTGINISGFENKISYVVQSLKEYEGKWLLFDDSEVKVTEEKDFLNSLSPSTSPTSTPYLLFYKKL
# Chain of Cytochrome P450 3A4 (Homo sapiens) (P08684 whole entry, looked up): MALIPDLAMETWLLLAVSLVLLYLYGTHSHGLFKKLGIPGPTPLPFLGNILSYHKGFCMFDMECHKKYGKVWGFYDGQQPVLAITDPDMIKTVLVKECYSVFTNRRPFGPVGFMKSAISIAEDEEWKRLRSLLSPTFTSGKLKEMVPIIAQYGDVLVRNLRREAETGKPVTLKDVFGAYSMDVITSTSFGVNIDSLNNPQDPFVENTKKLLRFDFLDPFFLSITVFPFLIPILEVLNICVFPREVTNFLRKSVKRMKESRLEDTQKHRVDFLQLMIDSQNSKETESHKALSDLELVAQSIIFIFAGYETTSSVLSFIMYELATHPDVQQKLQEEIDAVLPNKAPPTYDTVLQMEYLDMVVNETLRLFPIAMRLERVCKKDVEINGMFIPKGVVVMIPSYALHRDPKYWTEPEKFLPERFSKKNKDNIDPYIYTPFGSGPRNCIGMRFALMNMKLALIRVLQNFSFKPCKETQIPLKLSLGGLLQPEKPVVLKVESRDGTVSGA
SMILES,Potency [1],Potency [2],Potency (DIV17),Potency (W2),Potency [3],Potency [4],Potency [5],Potency [6],Potency [7]
NC[C@@H]1O[C@H](OC2[C@@H](CO)O[C@@H](OC3[C@H](O)[C@H](N)C[C@H](N)[C@H]3OC3O[C@H](CO)[C@@H](O)[C@H](O)[C@@H]3N)[C@H]2O)C(N)[C@H](O)[C@@H]1O (some centres not stated),inactive,inactive,inactive,inactive,–,–,–,–,–
C[C@H]1OC(OC2C(O)[C@@H](O)C(OC3C(O)[C@@H](O)C(O)O[C@@H]3CO)O[C@@H]2CO)[C@H](O)C(O)C1N[C@H]1C=C(CO)[C@@H](O)[C@H](O)C1O (some centres not stated),inactive,inactive,inactive,inactive,inactive,inactive,–,–,–
CC1OC(OCC2OC(Oc3c(-c4ccc(OCCO)c(OCCO)c4)oc4cc(OCCO)cc(O)c4c3=O)C(O)C(O)C2O)[C@@H](O)C(O)C1O (some centres not stated),inactive,inactive,inactive,inactive,inactive,inactive,inactive,inactive,inactive
OCC1O[C@H](O[C@H]2C(O)C(O)C(O)O[C@@H]2CO)C(O)C(O)C1O (some centres not stated),inactive,–,inactive,inactive,inactive,inactive,inactive,inactive,inactive
OC[C@@H]1O[C@](CO)(O[C@H]2O[C@H](CO)[C@@H](O)[C@H](O)[C@H]2O)[C@H](O)[C@H]1O,–,inactive,inactive,inactive,inactive,–,–,–,–
CCCCCCCCCCCCCCCC(=O)OCC(COP(=O)(O)OCC[N+](C)(C)C)OC(=O)CCCCCCCCCCCCCCC (configuration not stated),inactive,inactive,inactive,inactive,inactive,–,–,–,–
CO[C@H]1OC2O[C@@]3(C)CC[C@H]4[C@H](C)CC[C@@H]([C@H]1C)[C@@]24OO3 (some centres not stated),3.22 µM (active),–,0.012 µM (active),0.006 µM (active),inactive,–,–,–,–
CC1(C)C2CC[C@]1(C)[C@@H](O)C2,–,inactive,inactive,inactive,inactive,inactive,–,–,–
O=C(O)Cc1sc(-c2ccc(Cl)cc2)nc1-c1ccccc1,inactive,inactive,inactive,inactive,inactive,inactive,–,–,–
C=C[C@@]1(C)C[C@H](OC(=O)CSC(C)(C)CNC(=O)[C@@H](N)C(C)C)[C@@]2(C)C(C)CC[C@@]3(CCC(=O)[C@@H]32)[C@H](C)[C@H]1O (some centres not stated),0.361 µM (active),inactive,7.57 µM (active),0.269 µM (active),inactive,–,–,–,–
CO[C@H]1C[C@@H]2CC[C@@H](C)[C@@](O)(O2)C(=O)C(=O)N2CCCC[C@H]2C(=O)O[C@H]([C@H](C)C[C@@H]2CC[C@@H](O)[C@H](OC)C2)CC(=O)[C@H](C)/C=C(\C)[C@@H](O)[C@@H](OC)C(=O)[C@H](C)C[C@H](C)/C=C/C=C/C=C/1C,inactive,inactive,1.69 µM (active),1.2 µM (active),–,–,–,–,–
NC(CSSCC(N)C(=O)O)C(=O)O (configuration not stated),inactive,inactive,inactive,inactive,inactive,inactive,–,–,–
NCCCCC(N)C(=O)O (configuration not stated),inactive,inactive,inactive,inactive,inactive,inactive,–,–,–
Nc1nc(F)nc2c1ncn2[C@@H]1O[C@H](CO)[C@@H](O)[C@H]1O,inactive,inactive,inactive,inactive,inactive,inactive,–,–,–
CC[C@@]1(O)CC2CN(CCc3c([nH]c4ccccc34)[C@](C(=O)OC)(c3cc4c(cc3OC)N(C)C3[C@@](O)(C(=O)OC)C(OC(C)=O)[C@]5(CC)C=CCN6CC[C@@]43C65)C2)C1 (some centres not stated),0.51 µM (active),0.562 µM (active),4.78 µM (active),0.953 µM (active),inactive,–,–,inactive,inactive
OCC1OC(O)C(O)C(O)C1O (configuration not stated),inactive,inactive,–,–,inactive,–,–,–,–
CC(C)C(=O)OCC(=O)[C@@]12OC(C3CCCCC3)O[C@@H]1CC1C3CCC4=CC(=O)C=C[C@]4(C)C3[C@@H](O)C[C@@]12C (some centres not stated),–,inactive,1.35 µM (active),0.239 µM (active),–,–,–,–,–
O=C(O)c1ccc(N[C@@H]2OC[C@@H](O)[C@@H](O)[C@@H]2O)cc1,inactive,–,inactive,inactive,inactive,inactive,–,–,–
COc1ccc2cc1Oc1cc3c(cc1OC)CC[N+](C)(C)C3Cc1ccc(cc1)Oc1c(OC)c(OC)cc3c1C(C2)[N+](C)(C)CC3 (configuration not stated),inactive,inactive,inactive,–,inactive,–,–,–,–
CC(=O)C1(O)Cc2c(O)c3c(c(O)c2C(OC2CC(N)C(O)C(C)O2)C1)C(=O)c1c(O)cccc1C3=O (configuration not stated),–,–,5.36 µM (active),4.26 µM (active),22.4 µM (active),–,–,–,–
CO/N=C(/C(=O)N[C@@H]1C(=O)N2C(C(=O)O)=C(CSC(=O)c3ccco3)CSC12)c1csc(N)n1 (some centres not stated),inactive,inactive,inactive,inactive,inactive,inactive,–,–,–
CC[C@H](C)[C@H]1O[C@]2(CC[C@@H]1C)C[C@@H]1C[C@@H](C/C=C(\C)[C@H](O[C@@H]3C[C@H](OC)[C@H](O[C@@H]4C[C@H](OC)[C@@H](O)[C@H](C)O4)[C@H](C)O3)[C@@H](C)/C=C/C=C3\CO[C@@H]4[C@H](O)C(C)=C[C@@H](C(=O)O1)[C@]34O)O2,9.07 µM (active),–,2.13 µM (active),1.69 µM (active),–,12.8 µM (active),–,–,–
CCN(CC)CC(=O)Nc1c(C)cc(C)cc1C,inactive,inactive,inactive,–,inactive,–,–,–,–

# — PubChem BioAssay (NCATS)
